Screens from PubChem BioAssay.
Sampled rows, rich in hits. Any-hit rate of the full collection: about 21%.
DT40 TDP1 no CPT: qHTS for Inhibitors of human tyrosyl-DNA phosphodiesterase 1 (TDP1): qHTS in cells in absence of CPT. DT40 Tdp1-/- hTDP1 cells, no CPT, ATP luminescence, 48 h. Potency, µM (series often up to 46.2 µM), for the others: at the highest dose activity change, negative = growth inhibition, actives largely listed as inhibitors. 420,000 tested, 15% active. AID 686978, 2013; note: potency is the fitted concentration of half-maximal effect; % is set by controls: 0 for no effect and ±100 for the full control effect; nearly all actives have a fitted effect of over 55% in size
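Camptothecin absent (DMSO only). Human TDP1-complemented DT40 knockout cells, 400 cells/well, 37 °C for minimum 48 hr; ATP measured via CellTiter-Glo, 30 min dark incubation, luminescence.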
IL-1B inflam inh: inflammasome signaling inhibition, IL-1 beta readout; THP-1 LPS/ATP IL-1B secretion, AlphaLISA, 16 h; active compounds read low; activity change, % at 57.5 µM; 360,000 tested, 4.7% active; AID 743279; in the data active = activity change below about -50%; inconclusive = mostly about -30% to -49%; note: % is set by controls: 0 for no effect and ±100 for the full control effect
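THP-1 cells pretreated 1 hr with compounds (up to 57.5 uM final), then stimulated with LPS (250 ng/mL final) plus ATP (1.25 mM final); secreted IL-1B measured by AlphaLISA after 16 hr, decreased signal indicating inhibition.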
D3 antag: D3 dopamine receptor (human) antagonism | max response, negative = inhibition, % | 360,000 tested, 2.5% active | AID 652054 | P35462 | D3R cells, DiscoveRx beta-arrestin luminescence, antagonist mode; active compounds read low; in the data active = max response below about -50%; inconclusive = no clear call, values can overlap the other calls; note: % is set by controls: 0 for no effect and ±100 for the full control effect
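Cells expressing the human receptor were seeded at 1500 cells/well, incubated overnight at 37 degrees C in 5% CO2, then exposed to library compounds with dopamine controls for 90 minutes at 37 degrees C before luminescent detection.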
ClpP mod: qHTS Assay for Activators of ClpP | ATP-dependent Clp protease proteolytic subunit (Bacillus subtilis (strain 168)), P80244 | purified B. subtilis ClpP, FRET peptide cleavage, 20 min | AID 651965, 2013 | Potency, µM (doses to about 57.5 µM), inactives show top-dose activity change, negative = active | 340,000 tested, 1.9% active; active = well fitted falling curve with a large enough effect; inconclusive = small, poorly fitted or top-dose-only effect; inactive = no such curve, though single readings can be large or run the other way; note: potency is the fitted concentration of half-maximal effect; the source files actives as falling curves though it sought activators and does not explain the sign; nearly all actives have a fitted effect of over 65% in size
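Buffer: 100 mM Tris/HCl pH8, 100 mM KCl, 0.05% low protease BSA, 2.5% glycerol, 0.01% Tween-20. ClpP 10 microg/mL final; 20 min RT; delta FRET normalized to ADEP and DMSO controls.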
DRD3 agonist: activates the human D3 dopamine receptor | P35462 | max activation, % | D3R DiscoveRx beta-arrestin cells, luminescence, 90 min | 410,000 tested, 0.58% active | AID 652048; in the data active = max activation above about 30%; note: 0% is about no effect
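Cells at 1500/well, incubated overnight, then treated with pinned compounds (dopamine as control) for 90 min at 37 degrees C. DiscoveRx reagent added for 30 - 60 minutes at room temperature; luminescence read.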
TDP1 cell CPT: DT40-hTDP1 cell growth loss with CPT. chicken DT40 Tdp1-/-;hTDP1 cells + 20 nM CPT, ATP luminescence, 48 h. Potency, µM (highest dose often 46.2 µM), inactives show at the highest dose activity change, negative = growth inhibition, usual class: inhibitors. 420,000 tested, 12% active. AID 686979; note: potency is the fitted concentration of half-maximal effect; % is set by controls: 0 for no effect and ±100 for the full control effect; nearly all actives have a fitted effect of over 55% in size
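Chicken DT40 Tdp1-/- cells stably complemented with human TDP1 were seeded at 400 cells/well in medium containing 20 nM camptothecin, exposed to pin-transferred compounds, and grown at 37 °C for at least 48 hr. Viability was read as ATP luminescence.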
An asterisk follows results filed as active. Unless noted, calls come from the whole dose curve; as a rule, active = well fitted inhibition curve with a large enough effect; inconclusive = small, poorly fitted or top-dose-only effect; inactive = flat fitted curve, though single readings scatter.

Results for Cc1cccc(N2CCN(C(=O)CCn3c(=O)[nH]c4ccsc4c3=O)CC2C)c1 (configuration not stated) ?
DT40 TDP1 no CPT: 10µM*; IL-1B inflam inh: 4; D3 antag: 86; DRD3 agonist: 14; TDP1 cell CPT: inconclusive

How did Cc1ccc(S(=O)(=O)N2CCN(C(=O)c3ccc(N4CCC(C)CC4)c([N+](=O)[O-])c3)CC2)cc1 do in these assays?
DT40 TDP1 no CPT: inconclusive; IL-1B inflam inh: inconclusive; D3 antag: -14; ClpP mod: -1%; DRD3 agonist: -6; TDP1 cell CPT: inconclusive

Results for CC1CCN(C(=O)/C(=C/c2ccccc2Cl)c2ccccc2)CC1 ?
DT40 TDP1 no CPT: inconclusive; IL-1B inflam inh: -7; D3 antag: 0; ClpP mod: 0%; DRD3 agonist: 3; TDP1 cell CPT: inconclusive

Results for Cc1c(F)cccc1NS(=O)(=O)c1ccc2c(c1)c(C)cc(=O)n2C ?
DT40 TDP1 no CPT: inconclusive; IL-1B inflam inh: 12; D3 antag: 3; ClpP mod: -4%; DRD3 agonist: 0; TDP1 cell CPT: inconclusive

How did Nn1c(Cc2cccc3ccccc23)n[nH]c1=S do in these assays?
DT40 TDP1 no CPT: -21%; IL-1B inflam inh: -3; D3 antag: -22; ClpP mod: -3%; DRD3 agonist: -2; TDP1 cell CPT: -20%

How did O=C1Nc2ccccc2-n2nnnc2C1N1CCN(c2ccccn2)CC1 (configuration not stated) do in these assays?
DT40 TDP1 no CPT: -10%; IL-1B inflam inh: -1; D3 antag: 0; ClpP mod: inconclusive; DRD3 agonist: -12; TDP1 cell CPT: 0%

Results for CCCCCc1c(C)nc(Nc2ccccc2)[nH]c1=O ?
DT40 TDP1 no CPT: 18µM*; IL-1B inflam inh: -4; D3 antag: 37; ClpP mod: -1%; DRD3 agonist: 7; TDP1 cell CPT: 21µM*

What do the screens show for `O=C(Nc1ccon1)c1ccc(F)c(S(=O)(=O)N2CCCCC2)c1`?
DT40 TDP1 no CPT: inconclusive; IL-1B inflam inh: 12; D3 antag: 6; DRD3 agonist: 2; TDP1 cell CPT: -8%

What do the screens show for `O=C(C[N+]1(CCO)CCOCC1)c1cccc2ccccc12`?
DT40 TDP1 no CPT: 1%; ClpP mod: 0%; TDP1 cell CPT: 4%

How did CC(=O)NCCC(=O)N1CCc2c([nH]c3ccccc23)C1c1cccc(Cl)c1 (configuration not stated) do in these assays?
DT40 TDP1 no CPT: 15µM*; IL-1B inflam inh: 0; D3 antag: 2; DRD3 agonist: 13; TDP1 cell CPT: inconclusive

How did CCOC(=O)C1=C(CS(=O)(=O)c2cccc(C(F)(F)F)c2)NC(=O)NC1c1cccc(OC)c1 (configuration not stated) do in these assays?
DT40 TDP1 no CPT: inconclusive; ClpP mod: 2%; DRD3 agonist: -10; TDP1 cell CPT: inconclusive

What do the screens show for `CC(C)C(NS(=O)(=O)c1ccc2c(c1)oc(=O)n2C)C(=O)N1CCN(c2cccc(Cl)c2)CC1` (configuration not stated)?
DT40 TDP1 no CPT: inconclusive; ClpP mod: 1%; DRD3 agonist: -6; TDP1 cell CPT: inconclusive

Results for COc1cc2c(-c3ccc4cc[nH]c4c3)c(-c3ccsc3)oc(=O)c2cc1OC ?
DT40 TDP1 no CPT: 21µM*; IL-1B inflam inh: -19; D3 antag: 2; ClpP mod: inconclusive; DRD3 agonist: 52*; TDP1 cell CPT: 18µM*

What do the screens show for `C/C(Cn1nc([N+](=O)[O-])cc1C)=N\NC(=O)c1cccc(Br)c1`?
DT40 TDP1 no CPT: -11%; IL-1B inflam inh: -8; D3 antag: 24; ClpP mod: -4%; DRD3 agonist: -18; TDP1 cell CPT: -1%

Results for COc1cccc(CN2CCSCC2)c1OC ?
DT40 TDP1 no CPT: 8%; IL-1B inflam inh: 6; D3 antag: 2; DRD3 agonist: 3; TDP1 cell CPT: 19%

Results for CCOc1ccc(C(=O)N(Cc2nc(-c3cccc(C)c3)no2)C(C)C)cc1 ?
DT40 TDP1 no CPT: inconclusive; ClpP mod: 0%; DRD3 agonist: -7; TDP1 cell CPT: 21µM*

How did CC(C)(C)c1ccc(C(=O)OC/C(O)=C(\C#N)c2nc3ccccc3s2)cc1 do in these assays?
DT40 TDP1 no CPT: inconclusive; IL-1B inflam inh: inactive; D3 antag: 23; ClpP mod: 1%; DRD3 agonist: 4; TDP1 cell CPT: inconclusive

Results for O=C(CN1CCN(c2ccccc2O)CC1)Nc1cc(S(=O)(=O)N2CCCC2)ccc1Cl ?
DT40 TDP1 no CPT: inconclusive; IL-1B inflam inh: inconclusive; D3 antag: 14; ClpP mod: -1%; DRD3 agonist: 7; TDP1 cell CPT: 16µM*

What do the screens show for `O=[N+]([O-])c1cccc(NC(=S)NCc2ccncc2)c1`?
DT40 TDP1 no CPT: -14%; IL-1B inflam inh: 29; D3 antag: 4; DRD3 agonist: -2; TDP1 cell CPT: -38%

Results for COC(=O)N1CCC2(CCN(Cc3ccccc3OC)CC2)CC1 ?
DT40 TDP1 no CPT: -4%; TDP1 cell CPT: -1%

What do the screens show for `CCOC(=O)C1=C(CN2CCN(c3cc(C)ccc3C)CC2)NC(=O)NC1c1ccccc1` (configuration not stated)?
DT40 TDP1 no CPT: 18µM*; ClpP mod: -1%; DRD3 agonist: 10; TDP1 cell CPT: inconclusive

How did COc1ccc(-n2nnnc2C(CCSC)N2CCN(C/C=C/c3ccccc3)CC2)cc1 (configuration not stated) do in these assays?
DT40 TDP1 no CPT: inconclusive; IL-1B inflam inh: inconclusive; D3 antag: -127*; ClpP mod: -2%; DRD3 agonist: -18; TDP1 cell CPT: inconclusive

How did C[C@@H]1CCC2[C@](C)(CO)C(O)CC[C@@]2(C)[C@@]12CC[C@](CO)(CCO)O2 (some centres not stated) do in these assays?
DT40 TDP1 no CPT: 7%; TDP1 cell CPT: 6%
